Most compounds without a hit are left out; they make up all but 5.2% or so of the library.
CR mimetic SO = caloric restriction mimetics inhibiting age-related superoxide in yeast; AID 2690; S. cerevisiae aged cells, superoxide DHE fluorescence; hits give low values; superoxide response (% of plate mean), % at 10 µM; 330,000 tested, 0.18% active;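 active means superoxide response under a set limit, about three screen SD below normal, cut at about 65% in these data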;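 further: yeast aged for seven days with compound at 30 °C before DHE staining; 100% = average MFI of all compound-treated wells on the plate with controls excluded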
ALR H2O2 inh = human ALR oxidase inhibition via reduced H2O2; P55789; purified ALR, DTT oxidation, H2O2 HRP-luminol luminescence; inhibition, % (test concentration not listed); 290,000 tested, 3.8% active; AID 485317;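 active means mean replicate inhibition above about 79%, with every replicate also reaching it, limit read from the data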
PfM18AAP inh = blocks P. falciparum M18 aspartyl aminopeptidase; inhibition, % at 7.35 µM; 290,000 tested, 1.2% active; recombinant PfM18AAP, H-Glu-NHMec fluorogenic cleavage; AID 1822;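 active means inhibition above the campaign mean inhibition over all tested compounds plus 3 SD, cut at about 28% in these data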;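 further: 0% = plate median of test compound wells and 100% = 2 mM ZnCl2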
A3A deaminase = blocks human APOBEC3A ssDNA deamination; P31941; recombinant A3A, FAM/TAMRA ssDNA deamination fluorescence; inhibition, % at 20 µM; 330,000 tested, 0.41% active; AID 493011;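 active means at least 40% inhibition at 20 µM here, with at most 30% in a related deaminase screen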;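 further: plate controls were A3A with DMSO for no effect and wells lacking A3A enzyme for full effect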
APOBEC3G inh = blocks human APOBEC3G single-stranded DNA deamination. AID 493012. recombinant A3G, ssDNA deamination FAM/TAMRA fluorescence. inhibition, % at 20 µM. 330,000 tested, 0.28% active;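 active means inhibition of at least 40% at 20 µM, with no more than 30% in the related APOBEC3A deaminase screen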;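 further: plate controls were DMSO wells with A3G for no effect and wells lacking A3G enzyme for full effect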
CendR NRP1 mod = modulators of CendR peptide binding to human neuropilin-1 | FAM-RPARPAR peptide binding to NRP-1, fluorescence polarization | inhibition, % at 25 µM | 360,000 tested, 0.85% active;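 active means inhibition or corrected inhibition above about 18%, plus a signal ratio from 0.5 to 1.5, limit read from the data, passing the limit was not always enough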
Target sequence (O14786 whole entry, looked up): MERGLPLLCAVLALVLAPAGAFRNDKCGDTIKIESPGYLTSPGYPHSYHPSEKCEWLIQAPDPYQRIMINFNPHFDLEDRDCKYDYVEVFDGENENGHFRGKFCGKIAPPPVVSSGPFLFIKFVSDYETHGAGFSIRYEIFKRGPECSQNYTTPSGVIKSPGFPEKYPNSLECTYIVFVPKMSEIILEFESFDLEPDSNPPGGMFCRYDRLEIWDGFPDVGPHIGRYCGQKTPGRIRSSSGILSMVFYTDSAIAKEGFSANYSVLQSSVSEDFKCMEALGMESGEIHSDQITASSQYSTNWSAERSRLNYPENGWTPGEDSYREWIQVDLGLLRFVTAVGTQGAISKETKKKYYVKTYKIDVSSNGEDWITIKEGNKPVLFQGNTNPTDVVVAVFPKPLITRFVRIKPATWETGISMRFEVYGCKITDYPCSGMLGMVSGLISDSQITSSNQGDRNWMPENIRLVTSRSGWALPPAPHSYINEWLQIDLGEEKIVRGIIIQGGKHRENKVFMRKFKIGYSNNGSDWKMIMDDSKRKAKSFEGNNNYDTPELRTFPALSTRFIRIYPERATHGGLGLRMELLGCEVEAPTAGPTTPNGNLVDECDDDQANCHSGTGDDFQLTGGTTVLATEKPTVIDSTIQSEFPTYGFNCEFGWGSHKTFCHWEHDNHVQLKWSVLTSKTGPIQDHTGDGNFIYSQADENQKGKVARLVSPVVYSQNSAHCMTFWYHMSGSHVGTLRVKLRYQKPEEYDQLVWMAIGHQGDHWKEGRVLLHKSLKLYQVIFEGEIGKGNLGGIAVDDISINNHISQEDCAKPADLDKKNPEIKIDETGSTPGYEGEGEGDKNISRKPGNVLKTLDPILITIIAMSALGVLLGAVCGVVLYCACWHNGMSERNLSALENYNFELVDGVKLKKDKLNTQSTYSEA
An asterisk follows results filed as active.

How did COc1ccc(CN2CC(C(N)=O)Oc3ccccc32)cc1F (stereo not drawn) do in these assays?
CR mimetic SO: 99; ALR H2O2 inh: 98*; PfM18AAP inh: 4; A3A deaminase: -3; APOBEC3G inh: -8; CendR NRP1 mod: 20

Results for O=C(NCCc1c[nH]c2ccccc12)c1ccccc1 ?
CR mimetic SO: 99; PfM18AAP inh: 1; A3A deaminase: -2; APOBEC3G inh: 13; CendR NRP1 mod: 11

Results for O=c1c(/C=N/OCc2ccc(Cl)cc2Cl)c[nH]n1-c1cccc(Cl)n1 ?
CR mimetic SO: 111; ALR H2O2 inh: 98*; PfM18AAP inh: 3; A3A deaminase: 6; APOBEC3G inh: -1; CendR NRP1 mod: 7

What do the screens show for `CN1CCN(S(=O)(=O)c2ccc(N3CCc4ccccc4C3)nc2)CC1`?
CR mimetic SO: 102; ALR H2O2 inh: 1; PfM18AAP inh: -6; A3A deaminase: -1; APOBEC3G inh: -2; CendR NRP1 mod: 21*

How did COc1cccc(NC(=S)NNC(=O)c2c([N+](=O)[O-])c(C)nn2C)c1 do in these assays?
CR mimetic SO: 117; PfM18AAP inh: 6; A3A deaminase: 7; APOBEC3G inh: -8; CendR NRP1 mod: 7

How did CCN(CC(=O)Nc1ccc(NC(C)=O)cc1)C(=O)/C=C/c1ccccc1 do in these assays?
CR mimetic SO: 102; ALR H2O2 inh: -2; A3A deaminase: -1; APOBEC3G inh: -10; CendR NRP1 mod: 2

Results for CCOC(=O)Cn1nnc(-c2ccc(SC)cc2)n1 ?
CR mimetic SO: 105; ALR H2O2 inh: -7; PfM18AAP inh: 0; A3A deaminase: 0; APOBEC3G inh: -8; CendR NRP1 mod: 10

Results for CN(C)CCCNC(=S)Nc1ccc(Oc2ccccc2)cc1 ?
CR mimetic SO: 101; ALR H2O2 inh: 93*; PfM18AAP inh: -5; A3A deaminase: 0; APOBEC3G inh: -9; CendR NRP1 mod: 12

How did CN(C(=O)C=Cc1ccco1)c1ccccc1 do in these assays?
CendR NRP1 mod: 12

What do the screens show for `CCCCC(=O)Nc1sc2c(c1-c1nc3ccccc3s1)CCN(C(C)=O)C2`?
PfM18AAP inh: 10

Results for CC(CN(C)C)CN1c2ccccc2Sc2ccccc21 (stereo not drawn) ?
CR mimetic SO: 100; ALR H2O2 inh: 99*; A3A deaminase: 0; APOBEC3G inh: 4; CendR NRP1 mod: 2

What do the screens show for `Cc1ccc(S(=O)(=O)N2CCCCC2)cc1NC(=O)CN1C(=O)c2ccccc2S1(=O)=O`?
CR mimetic SO: 108; ALR H2O2 inh: -2; A3A deaminase: 1; APOBEC3G inh: -4; CendR NRP1 mod: -3

What do the screens show for `Cn1cccc1/C=N/N1CCN(c2ccccc2)CC1`?
CR mimetic SO: 105; ALR H2O2 inh: 94*; PfM18AAP inh: 1; A3A deaminase: -5; APOBEC3G inh: -5; CendR NRP1 mod: -18

Results for Cc1ccc(Cn2cc(/C=N/Nc3ccc([N+](=O)[O-])cn3)c3ccccc32)cc1 ?
CR mimetic SO: 100; ALR H2O2 inh: -6; PfM18AAP inh: 54*; A3A deaminase: -1; APOBEC3G inh: -5; CendR NRP1 mod: -97

Results for NC1=NC2(CCCC2)n2c(nc3ccccc32)N1 ?
CR mimetic SO: 78; ALR H2O2 inh: 4; PfM18AAP inh: -11; A3A deaminase: -5; APOBEC3G inh: -4; CendR NRP1 mod: 2

What do the screens show for `Cc1n[nH]c(C)c1S(=O)(=O)N1CCOCC1`?
CR mimetic SO: 107; ALR H2O2 inh: 4; PfM18AAP inh: -26; A3A deaminase: -2; APOBEC3G inh: -5; CendR NRP1 mod: 27*

What do the screens show for `CCOc1ccc(NS(=O)(=O)c2ccc(C(=O)N(C)CC(=O)Nc3ccccc3Br)cc2)cc1`?
CendR NRP1 mod: -3

Results for COc1ccc(CNC(=O)CCc2c[nH]c3ccccc23)cc1 ?
CR mimetic SO: 107; PfM18AAP inh: -10; A3A deaminase: 0; APOBEC3G inh: -1; CendR NRP1 mod: 27*

Results for O=C(Nc1nnc([C@@H]2C[C@H](O)[C@@H](CO)O2)s1)c1cccc(Cl)c1 ?
CendR NRP1 mod: 0

What do the screens show for `CC(C)c1ccc(NC(=O)CN2C(=O)NC3(CCCC3)C2=O)cc1`?
CR mimetic SO: 104; ALR H2O2 inh: -3; PfM18AAP inh: -2; A3A deaminase: -1; APOBEC3G inh: -5; CendR NRP1 mod: 24*

How did O=C(NNc1ccccc1[N+](=O)[O-])Nc1ccccc1 do in these assays?
CR mimetic SO: 112; ALR H2O2 inh: -1; PfM18AAP inh: 11; A3A deaminase: 5; APOBEC3G inh: -1; CendR NRP1 mod: 0

What do the screens show for `COc1ccccc1CNC(=O)CN(C)S(=O)(=O)c1ccc2c(c1)n(C)c(=O)c(=O)n2C`?
CR mimetic SO: 96; ALR H2O2 inh: -2; PfM18AAP inh: -1; A3A deaminase: -5; APOBEC3G inh: -3; CendR NRP1 mod: -5

How did COc1ccccc1CNC(=O)Nc1cccs1 do in these assays?
CR mimetic SO: 87; ALR H2O2 inh: 97*; PfM18AAP inh: 17; A3A deaminase: -2; APOBEC3G inh: -6; CendR NRP1 mod: -7

Results for CCOC(=O)/C(C#N)=C(C)/C=C1\Sc2ccccc2N1CC ?
CR mimetic SO: 111; ALR H2O2 inh: 1; PfM18AAP inh: 3; A3A deaminase: -2; APOBEC3G inh: -3; CendR NRP1 mod: 130

How did FC(F)(F)c1cccc(-n2c(Cn3nnc4ccccc43)n[nH]c2=S)c1 do in these assays?
CR mimetic SO: 113; ALR H2O2 inh: 44; PfM18AAP inh: 19; A3A deaminase: 0; APOBEC3G inh: 24; CendR NRP1 mod: 3

What do the screens show for `O=C(NC1CC1)c1cc(-c2ccccn2)nc2ccccc12`?
CR mimetic SO: 118; ALR H2O2 inh: 4; PfM18AAP inh: 5; A3A deaminase: 0; APOBEC3G inh: -3; CendR NRP1 mod: -4

How did COCCN(CCOC)S(=O)(=O)c1ccc(C(=O)Nc2ccc(S(=O)(=O)Nc3nccc(C)n3)cc2)cc1 do in these assays?
CR mimetic SO: 102; ALR H2O2 inh: 90*; PfM18AAP inh: -2; A3A deaminase: -3; APOBEC3G inh: -9; CendR NRP1 mod: -9

How did Cc1ncc(CO)c(/C=N/NC(=O)c2ccc(Br)cc2)c1O do in these assays?
CR mimetic SO: 107; ALR H2O2 inh: 26; PfM18AAP inh: 12; A3A deaminase: 0; APOBEC3G inh: -1

Results for CN=c1scc(-c2ccccc2F)n1/N=C/c1ccc[nH]1 ?
CR mimetic SO: 93; ALR H2O2 inh: inconclusive; PfM18AAP inh: 3; A3A deaminase: -4; APOBEC3G inh: -6; CendR NRP1 mod: -128

Screening data from PubChem.
